In assay [1] the target is T1, SALL4 ZFC4 R900W (HT-SELEX) (Mus musculus, UniProt Q8BX22 870-940, R900W).
T1 sequence: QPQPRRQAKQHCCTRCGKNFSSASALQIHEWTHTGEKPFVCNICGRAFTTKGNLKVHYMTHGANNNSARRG
Briefly: HT-SELEX; high values mean tight binding. The note with it: protein: recombinant; vector His6-GST; dsDNA, one strand shown. Summed up:
(§1)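 Purified recombinant mouse SALL4 zinc finger cluster 4 (residues 870–940, 1 µg) was incubated with library DNA (1.5 µg first cycle, 200 ng later) in 100 µl buffer (10 mM Tris–HCl pH 7.5, 50 mM NaCl, poly(dI-dC), DTT) for 10 min at room temperature. Ni2+ bead-captured complexes were washed, PCR-amplified and reselected for up to 6 cycles, in triplicate, then MiSeq-sequenced and scanned for 6-mers. Binding signal is each canonical k-mer's read fraction as fold change versus the initial random library.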

Assay [2] has as its target T2, SALL4 ZFC4 G921D (HT-SELEX) (Mus musculus, UniProt Q8BX22 870-940, G921D).
T2 sequence: T1 sequence with W31R, G52D
Put plainly: HT-SELEX; high values mean tight binding. The note with it: protein: recombinant; vector His6-GST; dsDNA, one strand shown. Summed up: as §1

These results are taken from publication PMC9838217, “Structure of SALL4 zinc finger domain reveals link between AT-rich DNA binding and Okihiro syndrome”.

Positions count from the first letter of the chain named.

As to AAGGCG, the binding signal was found to be 0.265 ± 0.014 fold-change vs cycle 0 in assay [1] and 0.425 ± 0.0847 fold-change vs cycle 0 in assay [2].
The matching figures for ATCGGC: 0.223 ± 0.00552 fold-change vs cycle 0 and 0.362 ± 0.0707 fold-change vs cycle 0.
The matching figures for ACGCGC: 0.0585 ± 0.00894 fold-change vs cycle 0 and 0.159 ± 0.07 fold-change vs cycle 0.
The matching figures for TCGTAA: 1.29 ± 0.0564 fold-change vs cycle 0 and 1.25 ± 0.113 fold-change vs cycle 0.
On to CGCCGA, for which the figures for the binding signal in assay [1] and in assay [2] were 0.0711 ± 0.00229 fold-change vs cycle 0 and 0.179 ± 0.0757 fold-change vs cycle 0, respectively.
The matching figures for CGACAG: 0.332 ± 0.0161 fold-change vs cycle 0 and 0.469 ± 0.0472 fold-change vs cycle 0.
Turning to CGACCC, the binding signal in assay [1] is 0.172 ± 0.00839 fold-change vs cycle 0; in assay [2] it was 0.317 ± 0.0852 fold-change vs cycle 0.
For the sequence CCCTCG, the binding signal in assay [1] is 0.278 ± 0.0226 fold-change vs cycle 0; in assay [2], 0.388 ± 0.0906 fold-change vs cycle 0.
The matching figures for GGGCAA: 0.299 ± 0.00241 fold-change vs cycle 0 and 0.434 ± 0.0775 fold-change vs cycle 0.
The matching figures for GAGGCC: 0.158 ± 0.00288 fold-change vs cycle 0 and 0.286 ± 0.0765 fold-change vs cycle 0.
The matching figures for AGGCGC: 0.0722 ± 0.0162 fold-change vs cycle 0 and 0.185 ± 0.0792 fold-change vs cycle 0.
With ACGAAT, the binding signal in assay [1] came to 1.26 ± 0.0589 fold-change vs cycle 0; in assay [2], 1.24 ± 0.0791 fold-change vs cycle 0.
The matching figures for AGGCAC: 0.34 ± 0.0246 fold-change vs cycle 0 and 0.486 ± 0.0565 fold-change vs cycle 0.
The matching figures for CGCAAC: 0.251 ± 0.0146 fold-change vs cycle 0 and 0.378 ± 0.0552 fold-change vs cycle 0.
The matching figures for CGCACG: 0.0997 ± 0.0037 fold-change vs cycle 0 and 0.21 ± 0.071 fold-change vs cycle 0.
For ATGCGG, the binding signal in assay [1] was 0.275 ± 0.0176 fold-change vs cycle 0; in assay [2], 0.409 ± 0.0549 fold-change vs cycle 0.
The matching figures for AGCCAG: 0.361 ± 0.0134 fold-change vs cycle 0 and 0.485 ± 0.0483 fold-change vs cycle 0.
The matching figures for CGCGAG: 0.135 ± 0.0168 fold-change vs cycle 0 and 0.231 ± 0.0693 fold-change vs cycle 0.
As for GCAAGC, the binding signal was found to be 0.302 ± 0.00778 fold-change vs cycle 0 in assay [1] and 0.429 ± 0.0449 fold-change vs cycle 0 in assay [2].
The matching figures for GTCCGA: 0.371 ± 0.00646 fold-change vs cycle 0 and 0.506 ± 0.055 fold-change vs cycle 0.
The matching figures for CCGGCC: 0.0476 ± 0.00257 fold-change vs cycle 0 and 0.135 ± 0.0646 fold-change vs cycle 0.
On to CGCTGA, for which the results for the binding signal in assay [1] and in assay [2] were 0.291 ± 0.0233 fold-change vs cycle 0 and 0.403 ± 0.0818 fold-change vs cycle 0, respectively.
The matching figures for CCTCGC: 0.171 ± 0.0115 fold-change vs cycle 0 and 0.295 ± 0.0773 fold-change vs cycle 0.
For CTCGGC, the binding signal in assay [1] was 0.127 ± 0.0136 fold-change vs cycle 0; in assay [2], 0.231 ± 0.0599 fold-change vs cycle 0.
With GCTGCC, the results for the binding signal in assay [1] and in assay [2] were 0.109 ± 0.0113 fold-change vs cycle 0 and 0.217 ± 0.0947 fold-change vs cycle 0, respectively.
As to AGGCGG, the binding signal in assay [1] worked out at 0.136 ± 0.00959 fold-change vs cycle 0; in assay [2], 0.264 ± 0.0731 fold-change vs cycle 0.
For ACCGGC, the results for the binding signal in assay [1] and in assay [2] were 0.106 ± 0.00697 fold-change vs cycle 0 and 0.227 ± 0.0683 fold-change vs cycle 0, respectively.
The matching figures for AGCGGA: 0.313 ± 0.018 fold-change vs cycle 0 and 0.432 ± 0.054 fold-change vs cycle 0.
Regarding AGGCTG, the binding signal in assay [1] came to 0.37 ± 0.0148 fold-change vs cycle 0; in assay [2], 0.493 ± 0.0564 fold-change vs cycle 0.
As to ACCATA, the binding signal is 1.42 ± 0.0261 fold-change vs cycle 0 in assay [1] and 1.36 ± 0.0475 fold-change vs cycle 0 in assay [2].
The matching figures for ACAGGC: 0.338 ± 0.0213 fold-change vs cycle 0 and 0.472 ± 0.0921 fold-change vs cycle 0.
The matching figures for ACCCGG: 0.233 ± 0.025 fold-change vs cycle 0 and 0.341 ± 0.0691 fold-change vs cycle 0.
The matching figures for ACGGCT: 0.272 ± 0.0156 fold-change vs cycle 0 and 0.399 ± 0.0636 fold-change vs cycle 0.
As for CGGGGC, the binding signal is 0.0617 ± 0.00701 fold-change vs cycle 0 in assay [1] and 0.163 ± 0.0639 fold-change vs cycle 0 in assay [2].
The matching figures for GAAGTA: 1.6 ± 0.0945 fold-change vs cycle 0 and 1.43 ± 0.121 fold-change vs cycle 0.
With GGAATA, the binding signal in assay [1] amounted to 1.41 ± 0.0506 fold-change vs cycle 0; in assay [2], 1.35 ± 0.0751 fold-change vs cycle 0.
The matching figures for CGGTCC: 0.209 ± 0.0179 fold-change vs cycle 0 and 0.324 ± 0.081 fold-change vs cycle 0.
AGCCCG: the binding signal in assay [1] is 0.14 ± 0.0115 fold-change vs cycle 0; in assay [2], 0.253 ± 0.0774 fold-change vs cycle 0.
The matching figures for AGTGCC: 0.287 ± 0.0119 fold-change vs cycle 0 and 0.444 ± 0.0567 fold-change vs cycle 0.
The matching figures for GGCCTA: 0.299 ± 0.00892 fold-change vs cycle 0 and 0.443 ± 0.0788 fold-change vs cycle 0.
In the case of GGCTCA, the figures for the binding signal in assay [1] and in assay [2] were 0.336 ± 0.00359 fold-change vs cycle 0 and 0.477 ± 0.0634 fold-change vs cycle 0, respectively.
The matching figures for CAGCCC: 0.16 ± 0.0179 fold-change vs cycle 0 and 0.287 ± 0.0742 fold-change vs cycle 0.
The matching figures for AGAATA: 2.17 ± 0.0929 fold-change vs cycle 0 and 1.84 ± 0.188 fold-change vs cycle 0.
The matching figures for GGCGAC: 0.0863 ± 0.00668 fold-change vs cycle 0 and 0.208 ± 0.0638 fold-change vs cycle 0.
For the sequence CCACCG, the binding signal in assay [1] was determined as 0.209 ± 0.0206 fold-change vs cycle 0; in assay [2], 0.322 ± 0.0675 fold-change vs cycle 0.
The matching figures for ATCGCG: 0.221 ± 0.00468 fold-change vs cycle 0 and 0.363 ± 0.0564 fold-change vs cycle 0.
The matching figures for GAACTA: 1.48 ± 0.0646 fold-change vs cycle 0 and 1.37 ± 0.112 fold-change vs cycle 0.
On to GCCGCC, for which the binding signal in assay [1] worked out at 0.0335 ± 0.00625 fold-change vs cycle 0; in assay [2], 0.107 ± 0.0564 fold-change vs cycle 0.
The matching figures for GCCAAC: 0.279 ± 0.0168 fold-change vs cycle 0 and 0.415 ± 0.0905 fold-change vs cycle 0.
In the case of GCGGAA, the results for the binding signal in assay [1] and in assay [2] were 0.245 ± 0.0256 fold-change vs cycle 0 and 0.373 ± 0.0585 fold-change vs cycle 0, respectively.
The matching figures for ACGCAG: 0.305 ± 0.0196 fold-change vs cycle 0 and 0.422 ± 0.0649 fold-change vs cycle 0.
The matching figures for CGTCGA: 0.282 ± 0.0144 fold-change vs cycle 0 and 0.423 ± 0.0617 fold-change vs cycle 0.
The matching figures for GCAGCA: 0.247 ± 0.0238 fold-change vs cycle 0 and 0.368 ± 0.0645 fold-change vs cycle 0.
With ATGCCG, the values for the binding signal in assay [1] and in assay [2] were 0.222 ± 0.0038 fold-change vs cycle 0 and 0.36 ± 0.0731 fold-change vs cycle 0, respectively.
The matching figures for AGTCGG: 0.367 ± 0.00833 fold-change vs cycle 0 and 0.499 ± 0.0416 fold-change vs cycle 0.
The matching figures for ACAGCC: 0.328 ± 0.00712 fold-change vs cycle 0 and 0.462 ± 0.0935 fold-change vs cycle 0.
The matching figures for AACCGC: 0.258 ± 0.0187 fold-change vs cycle 0 and 0.396 ± 0.0835 fold-change vs cycle 0.
